Results on 86 molecules are retold here after PubChem BioAssay AID686964 (The Scripps Research Institute Molecular Screening Center, 2013).

“And” between values parts separate entries of the source, which are not always exact repeats. Equal entries are not always repeated. Hit rate of the full screen: of about 370,000 compounds, about 1,100 (0.3%) were called active. What follows is part of a selection rich in actives, with near analogues and random picks from the rest. Unmarked numbers belong to inactive results. No stated cut-off is given here; in the data, active means inhibition above about 13%; inactive means the rest.

Chain of Methyl-CpG-binding domain protein 2 (Homo sapiens) (Q9UBB5 whole entry, looked up, the tested form may be a part): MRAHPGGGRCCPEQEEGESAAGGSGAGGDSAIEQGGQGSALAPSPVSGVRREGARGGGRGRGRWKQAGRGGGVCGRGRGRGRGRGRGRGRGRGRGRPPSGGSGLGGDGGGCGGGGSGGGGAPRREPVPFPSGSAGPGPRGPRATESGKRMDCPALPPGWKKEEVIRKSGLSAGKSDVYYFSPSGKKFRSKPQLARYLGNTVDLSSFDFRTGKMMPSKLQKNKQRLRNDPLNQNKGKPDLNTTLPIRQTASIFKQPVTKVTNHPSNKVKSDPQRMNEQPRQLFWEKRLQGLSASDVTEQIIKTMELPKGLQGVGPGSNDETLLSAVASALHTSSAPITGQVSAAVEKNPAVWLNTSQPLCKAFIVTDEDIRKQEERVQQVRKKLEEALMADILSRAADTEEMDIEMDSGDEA

The assay concerns the target Methyl-CpG-binding domain protein 2 (Homo sapiens) (UniProt Q9UBB5). In words: inhibitors of MBD2 binding to methylated DNA, primary screen, biochemical, TR-FRET, DNA-binding domain, human (AID 686964). The settings on record: MBD2 binding to methylated oligonucleotide, at 4.4 µM, stronger effect = higher value. (TR-FRET usually uses a lanthanide donor and a delayed reading to cut background.)
In general, inhibition refers to the drop in the measured response relative to a control, in per cent. `O=C1C(=O)N(Cc2ccc(-c3ccsc3)cc2)c2ccc(OC(F)(F)F)cc21`: the inhibition is -3.46%. To `COCCNC(=O)c1cc2c(Br)ccc(Br)c2nc1N` belongs 1.97%; to `CCOc1ccc(NC(=O)c2cc(C)nc3ccccc23)cc1`, 16.2% (active); to `COc1ccc(CNC(=O)c2c[nH]c3c(OC)cc(OC)cc3c2=O)cc1`, 23.4% (active). As to `Cn1cnnc1Sc1ccc(CN2CCN(C3CCCC3)C(CCO)C2)o1` (stereo unspecified), the inhibition is -4.49%.

For the molecule `CCOc1ccc(-n2c(SCC(=O)Nc3cc(C)c(NC(=O)c4ccccc4)cc3OC)nnc2-c2cccs2)cc1`, the inhibition is -6.74%.

On to `O=C1NC(=O)C(c2ccc(Cl)cc2)N1` (stereo unspecified), for which the inhibition is 0.89%. To `CCN(CC)CCOc1ccc2c(c1)C(=NNC(=O)c1ccccn1)c1cc(OCCN(CC)CC)ccc1-2` belongs 109% (active).

For the molecule `CNC(=O)Nc1cc(C(C)(C)C)no1`, the inhibition was 3.32%. Then `C=CCN1C(=O)[C@@H](CC(=O)N2CCN(C(=O)OCC)CC2)[C@]2(C(=O)OCC)CCCCC/C=C/12`, with 4.9%. Then `CN[C@H]1C[C@H]2c3cc(N4CCOCC4)ccc3CCN2C[C@H]1[C@H](C)O`, with -5.62%; and `CN(C(=O)COC(=O)c1cc(-c2ccco2)nc2ccccc12)C1CCS(=O)(=O)C1` (stereo unspecified), with 17.8% (active). Regarding `COc1ccc(C2NC(=O)N(C)C(C)=C2[N+](=O)[O-])cc1` (stereo unspecified), the inhibition was 0.13%.

For the molecule `O=C(O)CCn1c(O)c(C=C2N=c3ccccc3=N2)sc1=S`, the inhibition is -4.63%. In the case of `c1coc(CCNc2ncnc3ccc(-c4ccc5c(c4)OCO5)cc23)c1`, the inhibition is -2.55%. Then `O=C(OC12CCCN(C1)/C(=C/c1cccnc1)C2)C1CCCC1` (stereo unspecified), with -0.45%. For the molecule `COC(=O)c1ccc(SCc2ccccc2)nc1`, the inhibition was -4.53%. For `Nc1ccn([C@@H]2O[C@H](C(=O)N[C@H]3CCCCNC3=O)[C@@H](O)[C@H]2O)c(=O)n1`, the inhibition is -2.88%.

Turning to `CCOc1ccc(N(CC(=O)NCCc2ccc(F)cc2)S(=O)(=O)c2ccccc2)cc1`, the inhibition was 4.6%. Then `C=CCN1C(=O)[C@@H](CC(=O)N2CCN(C(=O)c3ccco3)CC2)[C@]2(C(=O)OC)CCCCC=C12`, with 3.2%; and `COc1nc(N(C)C)nc(N2CC(=O)N(CCNS(=O)(=O)c3ccc(C)cc3)C2=N)n1`, with 15.6% (active). To `CCC12CN3CC(CC)(CN(C1)C31C(=O)N(C)c3ccc(C)cc31)C2=O` (stereo unspecified) belongs -7.87%. Then `Cc1cccc(S(=O)(=O)N(C)C[C@@H]2OCc3cnnn3CCCC(=O)N([C@H](C)CO)C[C@@H]2C)c1`, with 3.06%. As to `CCOC(=O)c1c(NC(=O)CCCN2CCOCC2)sc2c1CC(C)(C)OC2`, the inhibition is 0.1%. Then `C=CCn1c(=S)[nH]c2scc(-c3ccco3)c2c1=O`, with 21.2% (active); and `O=C(NCCCc1ccccc1)[C@H](Cc1ccccc1)NC1(C(=O)NCCc2c[nH]c3ccccc23)CCC1`, with -4.2%; and `COc1ccccc1C(=O)NCC(=O)OCC(=O)NNC(=O)c1ccc(Br)cc1`, with -6.8%. Take `Cc1cc(C(=O)NN=C/C=C/c2ccco2)n[nH]1`: the inhibition is -1.33%.

Take `Cc1c(CC(=O)N2CCN(C(=O)C3COc4ccccc4O3)CC2)c(=O)oc2c(O)c(O)ccc12` (stereo unspecified): the inhibition is 13.6% (active). In the case of `Cc1c(CN2CCC(C)CC2)c(=O)n(-c2ccccc2)n1C`, the inhibition is 2.32%. Then `COC(=O)c1cccc(C(=O)N2CCCC(Nc3ccc4c(c3)OCCO4)C2)c1` (stereo unspecified), with 4.97%; and `C/C=C/c1ccc(OCCCCN2CCC(C)CC2)c(OC)c1`, with -2.18%. In the case of `COc1ccc(-c2ccc(CCC(=O)O)n2-c2ccc(O)cc2)cc1`, the inhibition is -0.88%. As for `O=C(O)Cn1cnc2c(NCc3ccccc3)ncnc21`, the inhibition is -3.02%. To `Cc1cc(C)c(S(=O)(=O)Nc2c(C)n(C)n(-c3ccccc3)c2=O)cc1[N+](=O)[O-]` belongs -5.79%; to `Cc1ccc(CNC(=O)CC(NC(=O)c2ccccc2)c2ccccc2)cc1` (stereo unspecified), -3.58%; to `Cc1cc(C)c(S(=O)(=O)NCC2CCC(C(=O)NCc3ccc4c(c3)OCO4)CC2)c(C)c1` (stereo unspecified), 1.75%. To `COC(=O)CNc1nc(Cl)nc(N2CCC(C)CC2)n1` belongs 2.21%; to `O=C(C[C@H]1C(=O)N(c2ccc(F)c(F)c2)C[C@@H]1Cc1ccccc1)Nc1ccccc1`, 5.88%.

For the molecule `COc1ccc2[nH]c3c(C)c4cc[n+](C)cc4c(C)c3c2c1`, the inhibition was 109% (active).

`Cc1ccc(NC(=O)Cc2cccc(F)c2)c(S(=O)(=O)N2CCOCC2)c1`: the inhibition is -5.33%. Then `O=C(NCCc1c[nH]c2ccccc12)OCc1cn(-c2c(F)cccc2F)nn1`, with -6.28%; and `O=S(=O)(NCC1CCCO1)c1cnc(Cl)c(Cl)c1` (stereo unspecified), with 4.2%; and `Cc1ccc(O)c(NC(=O)c2cc(-c3ccco3)on2)c1`, with -2.88%. Then `CNC(=O)C[C@H]1C(=O)N(c2ccc(OC)cc2)C[C@@H]1Cc1ccccc1`, with 13.2% (active); and `C=CC1=C(C(=O)O)N2C(=O)[C@@H](NC(=O)/C(=N\OCC(=O)O)c3csc(N)n3)[C@H]2SC1`, with 52.4% (active); and `O=C(Nc1c2c(nn1-c1ccccc1)CS(=O)(=O)C2)C1CCCC1`, with 2.43%.

In the case of `CCC(CC)C(C(=O)NC1CCCC1)N1CCN(c2cc(C)nc3ccccc23)CC1` (stereo unspecified), the inhibition is -3.59%. On to `COc1ccc(Cl)cc1NC(=O)COC(=O)c1ccc(Br)o1`, for which the inhibition is -1.28%. As for `CC(=O)c1ccccc1NC(=O)CC1(CC(=O)O)CCCCC1`, the inhibition is -1.55%. Then `C=CCN1C(=O)c2ccc(C(=O)N3CCC(C(=O)OCC)CC3)cc2C1=O`, with 16.8% (active); and `CCCCCN1CCCCC(NC(=O)C(C)CCC)C1=O` (stereo unspecified), with 0.39%; and `O=S(=O)(c1ccc(Br)cc1)n1ccc2ccccc21`, with -0.04%. To `CC(C)CC(COCc1ccc(Cl)cc1)N1CCN(C(=O)c2ccc(C(F)(F)F)cc2)CCC1=O` (stereo unspecified) belongs 4.33%; to `CC(C)CC(CC(C)C)=NNC(=O)c1ccc(CSc2nncn2C)cc1`, -5.89%; to `CCc1ccccc1NC(=O)CSc1nnc(-c2cccs2)o1`, 2.5%. Then `COc1ccc(-c2nnc(SCC(=O)c3ccc4c(c3)OCCO4)o2)cc1`, with -3.62%; and `COC(=O)c1cn(C)c2ccc(S(=O)(=O)N3CC(C)CC(C)C3)cc2c1=O` (stereo unspecified), with 21.1% (active).

`O=C(c1c[nH]c2ccccc12)N1CCC(Oc2cccnc2)CC1`: the inhibition is -6.13%.

On to `Cc1cc(C)c2nc(-c3ccco3)cc(C(=O)O)c2c1`, for which the inhibition was 13.2% (active). Then `Cc1c(C(=O)N2CC(C)OC(C)C2)sc2nc(-c3ccccc3)cn12` (stereo unspecified), with -0.32%; and `C=C1c2c(Cl)ccc(O)c2C(O)=C2C(=O)[C@]3(O)C(O)=C(C(N)=O)C(=O)[C@@H](N(C)C)[C@@H]3[C@@H](O)C12` (stereo partly specified), with 27.8% (active).

Regarding `COc1ccc(CNC(=O)C2CCC(CNc3c(N4CCOCC4)c(=O)c3=O)CC2)cc1` (stereo unspecified), the inhibition is -0.13% and -5.05%. To `COC(=O)CN1C(=O)N/C(=C/c2ccc(OC)c(C)c2OC)C1=O` belongs -3.97%; to `CCOc1ccc(-n2c(SCC(=O)Nc3ccc(OC)cc3)nc3sc4c(c3c2=O)CCN(C)C4)cc1`, 23.5% (active); to `O=C(CNS(=O)(=O)c1ccccc1F)N1CCN(c2ccccn2)CC1`, -1.19%.

Turning to `CSc1ncccc1C(=O)N1CCCC(Nc2ccc(F)c(F)c2)C1` (stereo unspecified), the inhibition is 2.81%. Then `CCC(=O)Nc1ccc2c(c1)C(=O)N(C)[C@@H]1CC[C@@H](CC(=O)NCCc3ccccc3)O[C@H]1CO2`, with -1.77%; and `O=C(CSc1nnc(COc2ccccc2)n1-c1ccc(Cl)cc1)Nc1ccc2c(c1)OCO2`, with 3.27%; and `COC(=O)[C@]12C[C@H](CC(=O)NCCC(C)C)C(=O)N(CCc3ccc(OC)c(OC)c3)C1=C[C@H](C(C)(C)C)O[C@@H]2C`, with 19.2% (active).

Regarding `C=CCN(C(=O)[C@@H](CCCC)[C@@H](O)c1ccc(Cl)cc1)c1ccccc1`, the inhibition was 15.9% (active). To `Nc1ncnc2c1ncn2[C@@H]1O[C@H](C(=O)N[C@@H](CCc2ccccc2)C(=O)N2CCCN(Cc3cccs3)CC2)[C@@H](O)[C@H]1O` belongs 1.63%; to `COC(=O)CC1CCc2cc(C)cc(C(CC(C)C)NC(=O)[C@H](CC(C)C)NC(=O)OCc3ccccc3)c2O1` (stereo partly specified), 4.23%; to `CCOc1ccc(S(=O)(=O)N2CCC(c3ccccc3)CC2)cc1C(=O)O`, 22.6% (active). Take `C[C@H]1[C@H](NC(=O)c2cccc(N(C)C)c2)CC[C@@]23CCCN2C(=O)CCC[C@@H]13`: the inhibition is -0.56%.

For `CCN(Cc1ccncc1)C(=O)c1cccc(S(=O)(=O)N2CCOCC2)c1`, the inhibition is 0.65%.

Consider `COc1ccc(-c2cc(=O)oc3cc(OCC(=O)N(C)C4CCS(=O)(=O)C4)ccc23)cc1` (stereo unspecified), for which the inhibition was 2.11%. As for `CCOC(=O)C1CCN(C(=O)C(C)(C)NC(=O)Nc2ccccc2Cl)CC1`, the inhibition is 1.47%. Regarding `COC(=O)c1ccc2nc(-c3ccccc3)c(Cc3ccc(OC)cc3C)n2c1`, the inhibition was 10.6%. To `CN1[C@H](Cc2ccccc2)COc2cccc(N3CCSCC3)c2S1(=O)=O` belongs 3.96%; to `COc1cc(/C=C/C(=O)n2cnc3ccccc32)cc(OC)c1OC`, -1.66%.

As to `CCCCCCCCN1C(=O)[C@@H](CC(=O)N2CCN(C(=O)OCC)CC2)C[C@@]2(C(=O)OC)C1=C[C@H](C1CCCC1)O[C@@H]2C`, the inhibition was -0.47%. Then `O=S1(=O)c2ccc(Br)cc2OC[C@H](Cc2ccccc2)N1Cc1cn(Cc2ccccc2)nn1`, with 9.67%.

With `CNC(=O)C[C@H]1C(=O)N(Cc2ccccc2)C[C@@H]1CSC`, the inhibition is 3.38%. Then `CCn1c2ccccc2c2cc(NC(=O)CSc3nnc(-c4ccccc4)n3-c3ccc(C)cc3)ccc21`, with 1.63%; and `CCOc1ncccc1C(=O)Nc1ccc(S(=O)(=O)Nc2nc(C)cc(C)n2)cc1`, with -2.5%.
